Hits are enriched below; roughly 2.3% of the tested compounds scored in any of these assays.
PDI turbidity: PDI (human) enzyme inhibition; P07237; PDI insulin aggregation turbidity, A650, 90 min; inhibition, % at 10 µM; 350,000 tested, 0.052% active; AID 588391;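 active = mean inhibition across replicates of 30% or more, whatever share of single replicates reach that level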
Target sequence (P07237 whole entry, looked up): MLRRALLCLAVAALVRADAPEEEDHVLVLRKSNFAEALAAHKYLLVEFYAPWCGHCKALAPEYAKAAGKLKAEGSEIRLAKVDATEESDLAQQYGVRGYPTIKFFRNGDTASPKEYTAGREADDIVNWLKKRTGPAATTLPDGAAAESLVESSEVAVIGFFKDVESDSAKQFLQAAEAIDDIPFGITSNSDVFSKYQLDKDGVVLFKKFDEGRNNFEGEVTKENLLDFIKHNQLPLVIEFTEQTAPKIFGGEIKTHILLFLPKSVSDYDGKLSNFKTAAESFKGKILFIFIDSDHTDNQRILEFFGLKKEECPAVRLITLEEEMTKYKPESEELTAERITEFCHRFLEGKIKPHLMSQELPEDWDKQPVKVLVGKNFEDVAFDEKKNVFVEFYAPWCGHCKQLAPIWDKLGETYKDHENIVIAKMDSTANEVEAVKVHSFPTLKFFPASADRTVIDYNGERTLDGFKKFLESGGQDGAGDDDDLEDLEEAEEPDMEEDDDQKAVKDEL
DENV2 CPE rescue: DENV2-induced cell death inhibition; DENV2-infected cells, cytopathic effect rescue, plate reader; CPE inhibition, % at 9.99 µM; 350,000 tested, 1.7% active; AID 651640; in the data active = CPE inhibition above about 20%, passing the limit was not always enough; tested in BHK-21 cells;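 also: 0% = median of neutral control wells and 100% = median of positive control wells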
ERp5 inh: inhibitors of human ERp5; ERp5 insulin aggregation, absorbance 650 nm, 90 min; AID 651711; 350,000 tested, 0.05% active; Q15084; inhibition, % at 9.99 µM;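 active = mean replicate inhibition above about 25%, with every replicate also reaching it, limit read from the data, passing the limit was not always enough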
SIRT5 inh: blocks human SIRT5 desuccinylation of peptide. 330,000 tested, 1.1% active. AID 652115. Purified SirT5, succinyl-peptide AMC, trypsin-coupled fluorescence. inhibition, % at 15 µM; in the data active = inhibition above about 15%
Rtt109 Vps75: inhibitors of Candida albicans Rtt109/Vps75 histone acetyltransferase. purified Rtt109/Vps75, ThioGlo CoA-SH fluorescence, 4 h. 330,000 tested, 0.16% active. Q5AAJ8. inhibition, % at 34.9 µM;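 active = inhibition of at least 50% in every replicate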
Starred values were filed as active, the others as inactive; ! = repeats disagree.

Screening O=C(CCC1CCCCC1)NCCN1C2=NC[C@H](Cc3ccc(O)cc3)N2C[C@H]1Cc1ccc(O)cc1 returned PDI turbidity 34*, DENV2 CPE rescue -4, ERp5 inh 0, SIRT5 inh -4 and Rtt109 Vps75 29.
NNC(=O)c1ccc(-c2ccccc2F)cc1 was read as PDI turbidity 6, DENV2 CPE rescue 27*, SIRT5 inh -3 and Rtt109 Vps75 -5.
`COCCNC(=O)C[C@@H]1CC[C@@H]2[C@H](COc3ccc(NC(=O)c4cc(C)on4)cc3C(=O)N2C)O1` gave DENV2 CPE rescue 11, ERp5 inh 4 and SIRT5 inh -6.
`CC(=O)Nc1ccc(NC(=O)COc2ccc(Br)cc2C)cc1` gave PDI turbidity 3, DENV2 CPE rescue 13, ERp5 inh 16, SIRT5 inh 15* and Rtt109 Vps75 -1.
CNC[C@H]1Oc2ccc(NC(=O)C3CCCCC3)cc2CC(=O)N([C@H](C)CO)C[C@@H]1C was read as PDI turbidity 5, DENV2 CPE rescue 90*!, ERp5 inh 3, SIRT5 inh 1 and Rtt109 Vps75 2.
Screening NCC12CC3CC(C1)CC(c1ccc(Cl)cc1)(C3)C2 returned PDI turbidity 7, DENV2 CPE rescue -1, ERp5 inh -3, SIRT5 inh -1 and Rtt109 Vps75 51*.
`Cc1ccc(S(=O)(=O)N(C)C)cc1NC(=O)[C@H](Cc1ccccc1)N1C(=O)c2ccccc2C1=O` gave PDI turbidity -3, DENV2 CPE rescue 42*, ERp5 inh 1 and Rtt109 Vps75 8.
C[C@@H]1CN([C@@H](C)CO)C(=O)c2cc(NC(=O)c3ccccc3)ccc2O[C@@H](C)CCCCO[C@H]1CN(C)S(=O)(=O)c1cn(C)cn1 was read as DENV2 CPE rescue 5, ERp5 inh -5 and SIRT5 inh 2.
Screening Cc1nc2cc(NC(=O)Nc3cccc([N+](=O)[O-])c3)ccc2n1C returned PDI turbidity -6, DENV2 CPE rescue 35*, ERp5 inh -2, SIRT5 inh 4 and Rtt109 Vps75 9.
Screening COc1ccc(S(=O)(=O)N2CCC(NC(=O)C(Cc3cccc(OC)c3OC)NC(C)=O)CC2)cc1 (configuration not stated) returned PDI turbidity 16, DENV2 CPE rescue 10, ERp5 inh -4, SIRT5 inh 18* and Rtt109 Vps75 -11.
For O=C(NCc1ccc(F)cc1)[C@H]1N[C@H]2c3ccc(-c4ccccc4)c(=O)n3C[C@H]2[C@@H]1CO the results were DENV2 CPE rescue -3, ERp5 inh -3 and SIRT5 inh -21.
`COc1ccc(CCNC(=O)Cc2nn(C)c(=O)c3ccccc23)cc1OC` gave PDI turbidity 10 and Rtt109 Vps75 -4.
For C[C@H](CO)N1C[C@H](C)[C@H](CN(C)C(=O)c2ccccn2)Oc2cc(C#CC3CC3)ccc2S1(=O)=O the results were DENV2 CPE rescue -1, ERp5 inh 0 and SIRT5 inh -2.
Screening O=C(NCC[C@H]1CC[C@H](NC(=O)C2CCOCC2)[C@@H](CO)O1)c1ccc(F)cc1 returned DENV2 CPE rescue 3, ERp5 inh -4 and SIRT5 inh 2.
For O=S(=O)(c1ccccc1F)N1CC[C@@H]2[C@H](CO)Nc3ccc(-c4ccccc4)cc3[C@@H]21 the results were DENV2 CPE rescue 24*, ERp5 inh -2 and SIRT5 inh 8.
Screening Cc1noc(C)c1NC(=O)Nc1ccc2c(c1)C(=O)N([C@@H](C)CO)C[C@@H](C)[C@H](CN(C)C(=O)C1CCCCC1)OCCCC[C@@H](C)O2 returned DENV2 CPE rescue 2, ERp5 inh 5 and SIRT5 inh -1.
`COc1cccc(S(=O)(=O)N(C)C[C@H]2Oc3ncc(-c4cccc(C(=O)N(C)C)c4)cc3C(=O)N([C@@H](C)CO)C[C@H]2C)c1` gave DENV2 CPE rescue 3, ERp5 inh 2 and SIRT5 inh -2.
`CO[C@@H](CN(C)CC1CCOCC1)[C@H](C)CN(C(=O)Nc1ccc(F)cc1)[C@H](C)CO` gave DENV2 CPE rescue -3, ERp5 inh -1 and SIRT5 inh 16*.
Screening O=C(COc1ccccc1)Nc1nnc(-c2ccccc2)o1 returned PDI turbidity 11, DENV2 CPE rescue -1, ERp5 inh 1 and Rtt109 Vps75 -13.

Compound activity as filed in PubChem BioAssay.
